# Laboratory results taken from PubChem BioAssay (NCATS).
# Records with an inconclusive call do not appear. Calls of active or inactive are those of the source. Calls come from the whole dose curve; as a rule, active = well fitted curve in the direction sought with a large enough effect; inconclusive = small, poorly fitted or top-dose-only effect, or another doubt; inactive = no such curve, though single readings can be large; an effect the other way counts as inactive or inconclusive.
# Assay: Cell Viability - HUV-EC-C (AID 542); note: % is set by controls: 0 for no effect and ±100 for the full control effect; nearly all actives have a fitted effect of over 35% in size
# Conditions: HUV-EC-C endothelial cell viability, qHTS; series mostly up to 92.2 µM; activity change, negative = cytotoxicity: at the top concentration
# Procedure, shortened: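 Decrease in cellular ATP, quantified by luciferase luminescence, reflects toxicity in normal human vascular endothelial HUV-EC-C cells given compound for 40 hr in complete culture medium. Values are AC50s from concentration-response curves.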
# 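Note: cells exposed to compound for 40 hours.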
row,Compound,"activity change, negative = cytotoxicity"
1,O=C(O)c1c(Cl)cccc1Cl,-12.8% (inactive)
2,CC(=O)CC(C)C,-9.88% (inactive)
3,NC(=O)/N=N/C(N)=O,-10.8% (inactive)
4,O=C(Cl)c1cccc([N+](=O)[O-])c1,4.89% (inactive)
5,CCCCC(=O)N(C)C,10.2% (inactive)
6,CSCCC=O,5.02% (inactive)
7,CCCCC(C=O)CC (configuration not stated),2.5% (inactive)
8,O=Cc1cccc(Br)c1,8.41% (inactive)
9,C=CCn1c(=O)n(CC=C)c(=O)n(CC=C)c1=O,-2.25% (inactive)
10,CCOc1cc(OCC)c(C(C)=O)cc1OCC,-5.3% (inactive)
11,CCC(C)=O,10.4% (inactive)
12,O=C1OC(=O)c2c(Cl)c(Cl)c(Cl)c(Cl)c21,14.5% (inactive)
13,CC=O,7.36% (inactive)
14,CCOc1ccccc1N,4.31% (inactive)
15,Cc1ccc(C(C)(C)C)cc1,1.61% (inactive)
16,CC(N)CN (configuration not stated),-3.35% (inactive)
17,O=C1CCC(=O)O1,0.155% (inactive)
18,O=[N+]([O-])c1ccc(NCCO)c(OCCO)c1,-2.64% (inactive)
19,ClCCl,13.4% (inactive)
20,Cc1ccc(C)o1,-5.07% (inactive)

row,Compound,"activity change, negative = cytotoxicity"
1,NC(=S)NNC(N)=S,7.71% (inactive)
2,Clc1ccc(Cl)c(Cl)c1Cl,-5.57% (inactive)
3,O=C(Cl)c1ccccc1[N+](=O)[O-],-0.0117% (inactive)
4,Nc1cccc(N)c1,-6.31% (inactive)
5,CC(C)=C1CCC(C)CC1=O (configuration not stated),-1.46% (inactive)
6,Nc1ccc(F)cc1F,-16.7% (inactive)
7,COC(=O)CCC(=O)OC,-7.78% (inactive)
8,CCc1ccccc1,0.2% (inactive)
9,CC(=O)OCCC(C)C,-5.09% (inactive)
10,C[C@@H]1CC2(OC3C[C@@]4(C)C5=CC[C@H]6C(C)(C)C(O[C@@H]7OC[C@@H](O)[C@H](O)[C@H]7O)CC[C@@]67C[C@@]57CC[C@]4(C)C31)OC(O)C1(C)OC21 (some centres not stated),-7.71% (inactive)
11,CC(=O)Nc1ccc(N)cc1,10.1% (inactive)
12,CN(C)c1cccc(O)c1,0.119% (inactive)
13,Nc1ccccc1S(=O)(=O)O,-3.06% (inactive)
14,C=CCOC(=O)CCCCCCCC,-4.61% (inactive)
15,CC(=O)CCc1ccccc1,11.6% (inactive)
16,c1ccsc1,9.95% (inactive)
17,NC(=O)c1ccccc1[N+](=O)[O-],0.425% (inactive)
18,O=C(O)/C=C/C(=O)O,1.12% (inactive)
19,O=C(O)c1ccc(CO)o1,-5.49% (inactive)

# Assay: Cell Viability - H-4-II-E (AID 543); note: % is set by controls: 0 for no effect and ±100 for the full control effect; nearly all actives have a fitted effect of over 35% in size
# Conditions: H-4-II-E rat hepatoma viability; series mostly up to 92.2 µM; activity change, negative = cytotoxic: at the top concentration
# Procedure, shortened: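 Here, cytotoxicity is measured in the rat hepatoma line H-4-II-E as loss of intracellular ATP after 40 hr compound treatment, detected by luciferase luminescence.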
row,Compound,"activity change, negative = cytotoxic"
1,O=C(O)c1c(Cl)cccc1Cl,-2.06% (inactive)
2,CC(=O)CC(C)C,-4.2% (inactive)
3,NC(=O)/N=N/C(N)=O,-0.945% (inactive)
4,O=C(Cl)c1cccc([N+](=O)[O-])c1,-9.22% (inactive)
5,CCCCC(=O)N(C)C,3.92% (inactive)
6,CSCCC=O,-3.13% (inactive)
7,CCCCC(C=O)CC (configuration not stated),0.128% (inactive)
8,O=Cc1cccc(Br)c1,-6.77% (inactive)
9,C=CCn1c(=O)n(CC=C)c(=O)n(CC=C)c1=O,-0.684% (inactive)
10,CCOc1cc(OCC)c(C(C)=O)cc1OCC,-19.4% (inactive)
11,CCC(C)=O,-4.08% (inactive)
12,O=C1OC(=O)c2c(Cl)c(Cl)c(Cl)c(Cl)c21,-1.81% (inactive)
13,CC=O,-0.054% (inactive)
14,CCOc1ccccc1N,-1.71% (inactive)
15,Cc1ccc(C(C)(C)C)cc1,-0.741% (inactive)
16,CC(N)CN (configuration not stated),-2.02% (inactive)
17,O=C1CCC(=O)O1,-4.01% (inactive)
18,O=[N+]([O-])c1ccc(NCCO)c(OCCO)c1,-4.15% (inactive)
19,ClCCl,-4.97% (inactive)
20,Cc1ccc(C)o1,-6.71% (inactive)

row,Compound,"activity change, negative = cytotoxic"
1,NC(=S)NNC(N)=S,-8.58% (inactive)
2,Clc1ccc(Cl)c(Cl)c1Cl,-0.465% (inactive)
3,O=C(Cl)c1ccccc1[N+](=O)[O-],-1.9% (inactive)
4,Nc1cccc(N)c1,-14% (inactive)
5,CC(C)=C1CCC(C)CC1=O (configuration not stated),-4.29% (inactive)
6,Nc1ccc(F)cc1F,-7.98% (inactive)
7,COC(=O)CCC(=O)OC,-1.19% (inactive)
8,CCc1ccccc1,-2.8% (inactive)
9,CC(=O)OCCC(C)C,-3.72% (inactive)
10,C[C@@H]1CC2(OC3C[C@@]4(C)C5=CC[C@H]6C(C)(C)C(O[C@@H]7OC[C@@H](O)[C@H](O)[C@H]7O)CC[C@@]67C[C@@]57CC[C@]4(C)C31)OC(O)C1(C)OC21 (some centres not stated),-5.89% (inactive)
11,CC(=O)Nc1ccc(N)cc1,-3.2% (inactive)
12,CN(C)c1cccc(O)c1,-1.83% (inactive)
13,Nc1ccccc1S(=O)(=O)O,-4.18% (inactive)
14,C=CCOC(=O)CCCCCCCC,-6.75% (inactive)
15,CC(=O)CCc1ccccc1,3.76% (inactive)
16,c1ccsc1,-0.817% (inactive)
17,NC(=O)c1ccccc1[N+](=O)[O-],0.439% (inactive)
18,O=C(O)/C=C/C(=O)O,-3.04% (inactive)
19,O=C(O)c1ccc(CO)o1,-1.22% (inactive)

# Assay: Cell Viability - SH-SY5Y (AID 544);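 note: 0% = DMSO alone and -100% = 100 µM tamoxifen; nearly all actives have a fitted effect of over 55% in size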
# Conditions: SH-SY5Y neuroblastoma cell viability; viability change, negative = cytotoxic: at 92.2 µM (top of the series)
# Procedure, shortened: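 Cytotoxicity is scored as a concentration-dependent fall in intracellular ATP in human SH-SY5Y cells treated 40 hr in complete culture medium. Potency is expressed as AC50 from a Hill equation fit.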
row,Compound,"viability change, negative = cytotoxic"
1,O=C(O)c1c(Cl)cccc1Cl,-13.6% (inactive)
2,CC(=O)CC(C)C,-18.4% (inactive)
3,NC(=O)/N=N/C(N)=O,-24.4% (inactive)
4,O=C(Cl)c1cccc([N+](=O)[O-])c1,-11.9% (inactive)
5,CCCCC(=O)N(C)C,-1.64% (inactive)
6,CSCCC=O,-15.5% (inactive)
7,CCCCC(C=O)CC (configuration not stated),0.0237% (inactive)
8,O=Cc1cccc(Br)c1,-12.6% (inactive)
9,C=CCn1c(=O)n(CC=C)c(=O)n(CC=C)c1=O,-4.97% (inactive)
10,CCOc1cc(OCC)c(C(C)=O)cc1OCC,-23% (inactive)
11,CCC(C)=O,-7.06% (inactive)
12,O=C1OC(=O)c2c(Cl)c(Cl)c(Cl)c(Cl)c21,-4.19% (inactive)
13,CC=O,1.32% (inactive)
14,CCOc1ccccc1N,-5.95% (inactive)
15,Cc1ccc(C(C)(C)C)cc1,3.15% (inactive)
16,CC(N)CN (configuration not stated),-11.5% (inactive)
17,O=C1CCC(=O)O1,4.11% (inactive)
18,O=[N+]([O-])c1ccc(NCCO)c(OCCO)c1,-0.307% (inactive)
19,ClCCl,-11.2% (inactive)
20,Cc1ccc(C)o1,-6.35% (inactive)

row,Compound,"viability change, negative = cytotoxic"
1,NC(=S)NNC(N)=S,-5.9% (inactive)
2,Clc1ccc(Cl)c(Cl)c1Cl,-13.2% (inactive)
3,O=C(Cl)c1ccccc1[N+](=O)[O-],5.65% (inactive)
4,Nc1cccc(N)c1,-8.84% (inactive)
5,CC(C)=C1CCC(C)CC1=O (configuration not stated),-0.415% (inactive)
6,Nc1ccc(F)cc1F,2.83% (inactive)
7,COC(=O)CCC(=O)OC,4.04% (inactive)
8,CCc1ccccc1,-7.42% (inactive)
9,CC(=O)OCCC(C)C,2.03% (inactive)
10,C[C@@H]1CC2(OC3C[C@@]4(C)C5=CC[C@H]6C(C)(C)C(O[C@@H]7OC[C@@H](O)[C@H](O)[C@H]7O)CC[C@@]67C[C@@]57CC[C@]4(C)C31)OC(O)C1(C)OC21 (some centres not stated),-12.1% (inactive)
11,CC(=O)Nc1ccc(N)cc1,-11.5% (inactive)
12,CN(C)c1cccc(O)c1,-6.57% (inactive)
13,Nc1ccccc1S(=O)(=O)O,-4.33% (inactive)
14,C=CCOC(=O)CCCCCCCC,-10.5% (inactive)
15,CC(=O)CCc1ccccc1,-0.385% (inactive)
16,c1ccsc1,-0.96% (inactive)
17,NC(=O)c1ccccc1[N+](=O)[O-],-9.26% (inactive)
18,O=C(O)/C=C/C(=O)O,-3.73% (inactive)
19,O=C(O)c1ccc(CO)o1,-9.37% (inactive)
